Among all 39,000 compounds or so, about 3,300 (8.5%) were called active. The entries come from a sample that favours actives as a whole.
The compounds below were run on HepG2 (assay: cytotoxicity call (relative viability < 0.9)). Settings: 10 µM.
With `C[C@H](CO)N1C[C@H](C)[C@@H](CN(C)C(=O)Nc2ccc(C(F)(F)F)cc2)Oc2ccc(NC(=O)C3CCCCC3)cc2CC1=O` the cytotoxicity call was “inactive”.
With `O=C1OC2(c3ccc(O)cc3Oc3cc(O)ccc32)c2ccccc21` the cytotoxicity call was “inactive”.
In the case of `CC(C)N(CCCNC(=O)Nc1ccc(C(C)(C)C)cc1)C[C@H]1O[C@@H](n2cnc3c(N)ncnc32)[C@@H](O)[C@H]1O`, the cytotoxicity call is reported as “inactive”.
In the case of `CNC(=O)N1CCN(Cc2cnn(C)c2)C[C@]2(CCCC(=O)N2)C1`, the cytotoxicity call is reported as “inactive”.
`COc1ccccc1C#Cc1ccc2c(c1)O[C@H](CN(C)Cc1ccncc1)[C@@H](C)CN([C@H](C)CO)S2(=O)=O` was tested, and the cytotoxicity call was “inactive”.
In the case of `Cc1noc(C)c1S(=O)(=O)Nc1ccc2c(c1)C(=O)N([C@@H](C)CO)C[C@@H](C)[C@@H](CN(C)C(=O)Nc1ccc(C(F)(F)F)cc1)OCCCC[C@H](C)O2`, the cytotoxicity call is reported as “inactive”.
With `CC(=O)O[C@H]1C[C@](C)(O)C2=C[C@@H](O)[C@@](C)(O)[C@@H]2[C@H]2OC(=O)[C@@H](C)[C@@H]21` the cytotoxicity call was “inactive”.
In the case of `Cc1noc(C)c1NC(=O)N[C@@H]1C=C[C@@H](CC(=O)N2CCN(C)CC2)O[C@H]1CO`, the cytotoxicity call is reported as “inactive”.
`C[C@@H]1CCCCO[C@@H](CN(C)CC2CC2)[C@H](C)CN([C@@H](C)CO)C(=O)c2cc(NC(=O)Nc3ccc(C(F)(F)F)cc3)ccc2O1` was tested, and the cytotoxicity call was “inactive”.
For `C[C@@H]1CN([C@@H](C)CO)C(=O)CCCn2nncc2CO[C@H]1CN(C)C(=O)Nc1ccc(C(F)(F)F)cc1`, the cytotoxicity call was “inactive”.
With `COc1ccc(NC(=O)Nc2ccc3c(c2)C(=O)N([C@@H](C)CO)C[C@@H](C)[C@@H](CN(C)S(=O)(=O)c2ccc(F)cc2)OCCCC[C@H](C)O3)cc1` the cytotoxicity call was “inactive”.
In the case of `Cc1noc(C)c1S(=O)(=O)Nc1ccc2c(c1)C(=O)N([C@@H](C)CO)C[C@@H](C)[C@@H](CN(C)C(=O)Nc1ccc3c(c1)OCO3)O2`, the cytotoxicity call is reported as “inactive”.
`C[C@@H]1CN([C@@H](C)CO)C(=O)c2cc(NS(=O)(=O)c3ccccc3)ccc2O[C@@H]1CN(C)Cc1ccc(-c2ccccc2)cc1` was tested, and the cytotoxicity call was “active”.
For `CC(C)NCC(O)COc1cccc2ccccc12.Cl` (centres undefined), the cytotoxicity call was “active”.
`C[C@@H]1CCCCO[C@@H](CN(C)C(=O)c2ccncc2)[C@H](C)CN([C@H](C)CO)C(=O)c2cc(NC(=O)NC3CCCCC3)ccc2O1` was tested, and the cytotoxicity call was “inactive”.
With `C[C@@H]1CN([C@@H](C)CO)C(=O)Cc2cc(NC(=O)NC3CCCCC3)ccc2O[C@H]1CN(C)S(C)(=O)=O` the cytotoxicity call was “active”.
In the case of `CN(C)Cc1cn(CC[C@@H]2CC[C@H](NS(=O)(=O)c3ccccc3)[C@H](CO)O2)nn1`, the cytotoxicity call is reported as “inactive”.
For `COc1cccc(S(=O)(=O)N(C)C[C@@H]2Oc3ncc(-c4ccccc4)cc3C(=O)N([C@H](C)CO)C[C@@H]2C)c1`, the cytotoxicity call was “inactive”.
With `Cc1ccc(S(=O)(=O)N(C)C[C@@H]2Oc3ccc(NC(=O)NC(C)C)cc3CC(=O)N([C@@H](C)CO)C[C@H]2C)cc1` the cytotoxicity call was “inactive”.
With `C=CC(C1=CC(=O)C(OC)=CC1=O)c1ccccc1` (centres undefined) the cytotoxicity call was “active”.
With `CCS(=O)(=O)N1CC[C@]2(CC1)CN([C@H](CO)c1c2c2ccc(cc2n1C)OC)C(=O)c1cccc(c1)F` the cytotoxicity call was “inactive”.
`COCC(=O)N1C[C@H](C)[C@H](OC)CN(C)C(=O)c2cc(NC(=O)Nc3cccc(F)c3)ccc2OC[C@H]1C` was tested, and the cytotoxicity call was “inactive”.
For `CO[C@@H]1CN(C)C(=O)c2cc(NC(=O)Nc3ccccc3F)ccc2OC[C@H](C)N(Cc2ccccc2C(=O)O)C[C@H]1C`, the cytotoxicity call was “inactive”.
With `C[C@@H]1CN([C@@H](C)CO)C(=O)Cc2cc(NS(=O)(=O)c3cccs3)ccc2O[C@H]1CN(C)Cc1ccc(Cl)c(Cl)c1` the cytotoxicity call was “inactive”.
For `COC(=O)C(CCCN1C(=O)c2ccccc2C1=O)(NC(C)=O)c1nn[nH]n1` (centres undefined), the cytotoxicity call was “active”.
For `C[C@@H]1CCCCO[C@@H](CN(C)S(=O)(=O)c2ccc(Cl)cc2)[C@@H](C)CN([C@H](C)CO)C(=O)c2cc(NC(=O)Nc3ccc4c(c3)OCO4)ccc2O1`, the cytotoxicity call was “inactive”.
For `OCc1ccccc1O[C@@H]1O[C@H](CO)[C@@H](O)[C@H](O)[C@H]1O`, the cytotoxicity call was “inactive”.
In the case of `C[C@@H]1CCCCO[C@@H](CN(C)S(C)(=O)=O)[C@H](C)CN([C@@H](C)CO)C(=O)c2cc(NS(=O)(=O)c3cn(C)cn3)ccc2O1`, the cytotoxicity call is reported as “inactive”.
`C[C@H](CO)N1C[C@H](C)[C@H](CN(C)S(=O)(=O)c2cn(C)cn2)Oc2ccc(NC(=O)C3CCCCC3)cc2C1=O` was tested, and the cytotoxicity call was “inactive”.
In the case of `C[C@@H]1CCCCO[C@H](CN(C)Cc2ccc(C(F)(F)F)cc2)[C@H](C)CN([C@@H](C)CO)C(=O)c2cc(NC(=O)Nc3ccccc3)ccc2O1`, the cytotoxicity call is reported as “active”.
For `Cc1ccc(S(=O)(=O)N(C)C[C@@H]2OCCCC[C@H](C)Oc3ccc(NC(=O)Nc4ccc(F)cc4)cc3C(=O)N([C@H](C)CO)C[C@@H]2C)cc1`, the cytotoxicity call was “inactive”.
For `COc1cccc(C(=O)Nc2ccc3c(c2)C(=O)N(C)[C@H]2CC[C@H](CC(=O)NCC(F)(F)F)O[C@@H]2CO3)c1`, the cytotoxicity call was “inactive”.
In the case of `C[C@H]1CN([C@@H](C)CO)C(=O)Cc2cc(NC(=O)C3CCCCC3)ccc2O[C@@H]1CN(C)C(=O)Nc1cccc2ccccc12`, the cytotoxicity call is reported as “inactive”.
`C[C@@H](O)C#Cc1ccc2c(c1)O[C@@H](CN(C)C(=O)c1ccncc1)[C@@H](C)CN([C@@H](C)CO)S2(=O)=O` was tested, and the cytotoxicity call was “inactive”.
With `C[C@@H]1CN([C@@H](C)CO)C(=O)c2cc(C#Cc3cccnc3)cnc2O[C@H]1CN(C)S(=O)(=O)c1ccccc1F` the cytotoxicity call was “inactive”.
In the case of `CCOc1nc2cccc(C(=O)OCc3oc(=O)oc3C)c2n1Cc1ccc(-c2ccccc2-c2noc([O-])n2)cc1.[K+]`, the cytotoxicity call is reported as “inactive”.
For `Cc1ccc(S(=O)(=O)Nc2ccc3c(c2)CC(=O)N([C@@H](C)CO)C[C@@H](C)[C@@H](CN(C)Cc2ccc(C(F)(F)F)cc2)O3)cc1`, the cytotoxicity call was “active”.
`CCCN(C)C[C@H]1OCCCC[C@H](C)Oc2ccc(NS(=O)(=O)c3ccc(Cl)cc3)cc2C(=O)N([C@H](C)CO)C[C@H]1C` was tested, and the cytotoxicity call was “inactive”.
For `CNC[C@H]1Oc2ccc(NS(=O)(=O)c3cn(C)cn3)cc2C(=O)N([C@@H](C)CO)C[C@H]1C`, the cytotoxicity call was “inactive”.
In the case of `C[C@@H]1CN([C@@H](C)CO)S(=O)(=O)c2ccc(C#Cc3ccc(F)cc3)cc2O[C@@H]1CN(C)S(=O)(=O)c1ccc(F)cc1`, the cytotoxicity call is reported as “inactive”.
`O=C(C[C@@H]1CC[C@@H](NS(=O)(=O)c2ccccc2F)[C@@H](CO)O1)NCCCN1CCOCC1` was tested, and the cytotoxicity call was “inactive”.
With `C[C@@H]1CN([C@@H](C)CO)S(=O)(=O)c2ccc(-c3cccc(C(=O)N(C)C)c3)cc2O[C@@H]1CN(C)C(=O)Cc1ccccn1` the cytotoxicity call was “inactive”.

Source: the antibiotic and cytotoxicity screens of Wong et al. (2023)
